Results filed as inconclusive are left out. Activity calls are given as the source filed them. How the source made its calls, unless noted: active means hit-call score of the fitted dose curve at least 0.9, where 1 is the maximum; inactive means score below 0.9.

Experiment [1] is described as follows: CCTE_Shafer_MEA_dev_per_network_spike_spike_number_mean: CCTE's Neural Network Formation Assay for Mean Number of Spikes in a Network Spike, Shafer Lab (AID 2284053).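 Further: fitted as decrease in spikes per network spike relative to DMSO.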 In short, it runs like this: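 Continuous twelve-day exposure of developing rat cortical networks grown over 16 microelectrodes per well; spontaneous firing is captured at four time points, and the per-network-spike spike number is integrated over development by trapezoidal AUC.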

Experiment [2] is described as follows: CCTE_Shafer_MEA_dev_per_network_spike_spike_percent: CCTE's Neural Network Formation Assay for Percent of Spikes in a Network Spike, Shafer Lab (AID 2284054). A digest of the protocol: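 Primary rat cortical neurons on 16-electrode MEA wells (PEI-coated, laminin at plating), exposed from day 0 with renewal at DIV 5 and 9; spikes within 0.05 s of network-spike peaks over total spikes, AUC across days 5, 7, 9, 12.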

A short description of experiment [3]: CCTE_Shafer_MEA_dev_LDH: CCTE's Lactate Dehydrogenase Assay for Cytotoxicity in the Neural Network Formation Assay, Shafer Lab (AID 2284068; active means hit-call score of the fitted dose curve at least 0.9, where 1 is the maximum;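 further: exposure for twelve days from plating with re-dosing on DIV 5 and 9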). A digest of the protocol: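 Cytotoxicity companion to network-formation recordings: rat cortical neurons received compound over 12 days of development, re-dosed at DIV 5 and 9 feeds. Viability was inferred from LDH enzyme activity relative to DMSO.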

Experiment [4] in a line: CCTE_Shafer_MEA_dev_AB: CCTE's Alamar Blue Assay for Cytotoxicity in the Neural Network Formation Assay, Shafer Lab (AID 2284083; active means hit-call score of the fitted dose curve at least 0.9, where 1 is the maximum;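 further: resazurin reduction fluorescence as viability of cultured neurons; twelve days of exposure from plating with re-dosing on DIV 5 and 9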). In short, it runs like this:
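Fluorescent resazurin reduction serves as the viability read-out, with DMSO as negative control and baseline. Cells were primary rat cortical neurons grown on MEA plates and dosed from day 0 to day 12, treatment renewed on DIV 5 and 9.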

Experiment [5] in a line: CCTE_Shafer_MEA_dev_mutual_information_norm: CCTE's Neural Network Formation Assay for Mutual Information Normalization, Shafer Lab (AID 2284091).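 Further: mutual information between electrodes summarised as area under curve across four recording days; potency is for a decrease in mutual information relative to DMSO.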 A digest of the protocol:
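Rat cortical cultures, 48-well MEA, continuous exposure DIV 0–12 with full media/compound change DIV 5 and 9. Readout: inter-electrode mutual information, AxIS adaptive spike detection; AUC across DIV 5/7/9/12 recordings; DMSO baseline, negative fitting direction.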

A short description of experiment [6]: CCTE_Shafer_MEA_dev_correlation_coefficient_mean: CCTE's Neural Network Formation Assay for Mean Correlation Coefficient, Shafer Lab (AID 2284093).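 Further: well mean pairwise spike train correlation integrated as AUC over recording days 5 to 12; potency fitted for loss of correlation relative to DMSO vehicle wells.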 In short, it runs like this: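 Read-out: well-mean correlation coefficient of spike trains between electrode pairs, collapsed over four recording days as trapezoidal area-under-the-curve. Developing rat cortical neuron networks grown on MEAs received test chemical continuously from plating.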

Experiment [7] in a line: CCTE_Mundy_HCI_Cortical_Synap_Neur_Matur_BPCount: CCTE's Synaptogenesis and Neurite Maturation Assay in rat cortical cells for Branch Point Count, Mundy Lab (AID 2284211). In short, it runs like this:
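Rat primary cortical cultures, AraC added DIV 5; chemicals dosed DIV 7 through DIV 12. Fixed cells stained for MAP2, synaptophysin and Hoechst; neurite branch points counted by automated high-content imaging, fitted relative to DMSO.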

Experiment [8] can be described thus: CCTE_Mundy_HCI_Cortical_NOG_NeuriteCount: CCTE's Neurite Outgrowth Assay in rat cortical cells for Neurite Count, Mundy Lab (AID 2284212).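 Further: cells fixed about two days after chemical exposure began.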 In short, it runs like this:
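Neurite number per cell from high-content imaging of betaIII-tubulin immunostaining, with Hoechst nuclear counterstain.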

Experiment [9] in a line: CCTE_Mundy_HCI_Cortical_NOG_NeuriteLength: CCTE's Neurite Outgrowth Assay in rat cortical cells for Neurite Length, Mundy Lab (AID 2284213).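 Further: neurites imaged about 48 to 50 h after chemical exposure began.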 In short, it runs like this: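 Neurite length was read by high-content imaging of βIII-tubulin-labelled neurites in rat primary cortical cultures. Activity was fitted relative to DMSO.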
A short description of experiment [10]: CCTE_Mundy_HCI_Cortical_Synap_Neur_Matur_NeuriteLength: CCTE's Synaptogenesis and Neurite Maturation Assay in rat cortical cells for Neurite Length, Mundy Lab (AID 2284214). A digest of the protocol:
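Rat cortical neurons, AraC at DIV 5; compound + media change DIV 7, end DIV 12 (288.33 h). Fix, MAP2/synaptophysin/Hoechst immunostain, automated HCI of neurite length vs DMSO.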

Experiment [11] can be described thus: CCTE_Mundy_HCI_Cortical_Synap_Neur_Matur_NeuriteSpotCountPerNeuron: CCTE's Synaptogenesis and Neurite Maturation Assay in rat cortical cells for Neurite Spot Count per Neuron Count, Mundy Lab (AID 2284215). A digest of the protocol: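 Rat cortical primary cultures; AraC DIV 5 to arrest glia; dosing + media change DIV 7; fixed DIV 12. Anti-MAP2/anti-synaptophysin, Hoechst nuclei; HCI puncta count per neuron, positive fitting direction vs DMSO.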

Experiment [12] is described as follows: CCTE_Mundy_HCI_Cortical_Synap_Neur_Matur_SynapseCount: CCTE's Synaptogenesis and Neurite Maturation Assay in rat cortical cells for Synapse Count, Mundy Lab (AID 2284218). A digest of the protocol: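 Primary rat cortical culture; AraC DIV 5 to arrest glia; compound + media change DIV 7; terminated DIV 12. PFA/Hoechst fix, anti-MAP2 + anti-synaptophysin immunostain; HCI synapse count/neuron; DMSO = baseline.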

The nature of experiment [13]: CCTE_Mundy_HCI_hN2_NOG_NeuriteCount: CCTE's Neurite Outgrowth Assay in human hN2 cells for Neurite Count, Mundy Lab (AID 2284219; active means hit-call score of the fitted dose curve at least 0.9, where 1 is the maximum). A digest of the protocol:
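In this morphology assay, hNP1-derived neurons received test chemical 2 h post-plating and were fixed two days later in warm paraformaldehyde/sucrose containing Hoechst 33342. Neurites, labelled by rabbit anti-βIII-tubulin (1:800) and Alexa Fluor-488 (1:500), were counted automatically.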

A short description of experiment [14]: CCTE_Mundy_HCI_hN2_NOG_NeuriteLength: CCTE's Neurite Outgrowth Assay in human hN2 cells for Neurite Length, Mundy Lab (AID 2284220; active means hit-call score of the fitted dose curve at least 0.9, where 1 is the maximum). A digest of the protocol:
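Using βIII-tubulin immunofluorescence and Hoechst nuclear counterstain, this component quantifies neurite length in hNP1-derived neurons.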

A short description of experiment [15]: CCTE_Mundy_HCI_hN2_NOG_NeuronCount: CCTE's Neurite Outgrowth Assay in human hN2 cells for Neuron Count, Mundy Lab (AID 2284221; active means hit-call score of the fitted dose curve at least 0.9, where 1 is the maximum). In short, it runs like this:
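Read-out is the number of betaIII-tubulin-positive neurons imaged by automated high-content analysis, with DMSO as negative control.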

Experiment [16] is described as follows: CCTE_Mundy_HCI_Cortical_Synap_Neur_Matur_NeuriteCount: CCTE's Synaptogenesis and Neurite Maturation Assay in rat cortical cells for Neurite Count, Mundy Lab (AID 2284222).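 Further: exposure from day 7 to day 12 in vitro with readout at day 12.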 A digest of the protocol:
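Chemical exposure runs DIV 7–12 in rat cortical cultures, glia suppressed by AraC at DIV 5; measurement is at DIV 12. Imaging-derived neurite counts are fitted against DMSO baseline.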

Experiment [17] is described as follows: CCTE_Mundy_HCI_hNP1_Pro_ResponderAvgInten: CCTE's Proliferation Assay in human neuroprogenitor cells, Mundy Lab (AID 2284224; active means hit-call score of the fitted dose curve at least 0.9, where 1 is the maximum). In short, it runs like this: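 Human neuroprogenitors (hNP1, WA09 lineage) receive test chemical after 40 to 44 hours of attachment. A four-hour BrdU pulse begins twenty hours later, followed by fixation and high content imaging; signal is referenced to DMSO controls.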

A short description of experiment [18]: CCTE_Mundy_HCI_Cortical_NOG_NeuronCount: CCTE's Neurite Outgrowth Assay in rat cortical cells for Neuron Count, Mundy Lab (AID 2284236; active means hit-call score of the fitted dose curve at least 0.9, where 1 is the maximum;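 further: neurons counted by imaging betaIII-tubulin and Hoechst stained cortical cells; cells exposed to compound for about 48 hours before fixation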). A digest of the protocol:
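Read-out: neuron number by high-content imaging of betaIII-tubulin (Alexa Fluor-488) and Hoechst-labelled rat primary cortical cells.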

Experiment [19] can be described thus: CCTE_Mundy_HCI_hNP1_Casp3_7: CCTE's Caspase-Glo 3/7 Assay in human neuroprogenitor cells for Apoptosis, Mundy Lab (AID 2284240). A digest of the protocol:
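Neuroepithelial-lineage stem cells from WA09 embryonic cells were treated with chemicals after 40–44 h of culture. Twenty-four hours later, caspase-3/7 activation was detected luminescently after a 30 min room-temperature reagent step, with DMSO as baseline.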

Experiment [20] in a line: CCTE_Mundy_HCI_hNP1_CellTiter: CCTE's Cell Titer-Glo 2 Assay in human neuroprogenitor cells for Viability, Mundy Lab (AID 2284241; active means hit-call score of the fitted dose curve at least 0.9, where 1 is the maximum;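 further: a hit is a drop in ATP luminescence versus DMSO meaning reduced viability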). In short, it runs like this: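 Measures ATP content in human neural progenitors derived from WA09 embryonic cells. Read-out at 26.5 hours after dosing, with DMSO serving as the negative control and baseline.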
Background: ATP-based viability assays read luminescence as a measure of living cells.

Experiment [21] is described as follows: CCTE_Mundy_HCI_Cortical_Synap_Neur_Matur_NeuronCount: CCTE's Synaptogenesis and Neurite Maturation Assay in rat cortical cells for Neuron Count, Mundy Lab (AID 2284242; active means hit-call score of the fitted dose curve at least 0.9, where 1 is the maximum;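 further: hits reduce neuron count versus DMSO baseline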). In short, it runs like this:
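Neuron number was scored by automated high-content imaging of Hoechst- and MAP2-labelled rat primary cortical cells. Glial growth was arrested with AraC at DIV 5, compounds were applied from DIV 7, and cultures ended at DIV 12.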

As usually defined, the AC50 is the concentration at which the activity in the assay is half-maximal. Regarding `CCC[CH2][Sn]([CH2]CCC)([CH2]CCC)[O][Sn]([CH2]CCC)([CH2]CCC)[CH2]CCC`, the half-maximal activity concentration (AC50) is 29 nM (active) in [1]; 77 nM (active) in experiment [2]; 32.8 nM (active) in experiment [3]; 45.5 nM (active) in [4]; 34.5 nM (active) in experiment [5]; 33.5 nM (active) in experiment [6]. Also, the AC50 in [7] was 23 nM (active); in experiment [8] it was 27.8 nM (active); in experiment [9], 22.1 nM (active); in experiment [10], 14.5 nM (active); in experiment [11] it was 22.6 nM (active); in experiment [12], 22 nM (active). The concentration at half-maximal activity (AC50) is 47.8 nM (active) in [13]; 43.6 nM (active) in [14]; 31.9 nM (active) in experiment [15]; 125 nM (active) in experiment [17]; 31.1 nM (active) in experiment [18]; 115 nM (active) in [19]. The AC50 is 57.2 nM (active) in experiment [20] and 10.8 nM (active) in experiment [21]. For the same compound, in experiment [16], the result was inactive.

The record behind these values is PubChem BioAssay (EPA / NIEHS).
